The values that follow come from PubChem BioAssay (NCATS).

Test [1] in a line: Vero cells viability qHTS for Zika virus inhibitors (AID 1347167). Further: on the % scale 0 is the no-effect control and ±100 the full control effect. Particulars: cytotoxicity counter-screen (Zika); series mostly up to 45.9 µM. In a few lines:
(§1)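 qHTS titration; 24-48 h compound exposure, 37 degrees C/5% CO2; DMEM, 4% FBS; CellTiter Glo ATP luminescence.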
On the technique in general: In qHTS, concentration-response curves come from the screen itself.

The nature of test [2]: HepG2 cells viability qHTS for Zika virus inhibitors (AID 1347168). Further: potency means the concentration at half of the fitted maximal effect. The note with it: Zika counter-screen; series mostly up to 45.9 µM. The essentials:
as §1

Test [3] in a line: Tertiary RLuc qRT-PCR qHTS assay for Zika virus inhibitors (AID 1347169). Further: top concentration of the series differs between compounds; on the % scale 0 is the no-effect control and ±100 the full control effect; nearly all actives have a fitted effect of over 55% in size. Particulars: infected Vero cells, reporter luminescence, 48-72 h; series mostly up to 45.9 µM. The essentials: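 Orthogonal cell-based readout: luminescence measured 1-1.5 hrs after adding live-cell Renilla substrate to Vero cells that had been infected with ZIKV-RLuc (MOI 1-2) post-compound, incubated 48-72 hrs at 37 degrees C.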
(In general: Real-time PCR tracks product formation cycle by cycle.)

Test [4] in a line: OV-KATE Cancer Cell Toxicity qHTS against the NCATS CANVASS Library (AID 1347345). Further: on the % scale 0 is the no-effect control and ±100 the full control effect. Particulars: OV-KATE cells viability, CellTiter-Glo luminescence, 72 h; series mostly up to 38.3 µM. In a few lines: (§2)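 Step one: seed 1000 cells per well. Step two: incubate 4 h. Step three: add test compounds in 11 concentrations. Step four: culture 72 h, then add CellTiter-Glo and record luminescence after 15min.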

The nature of test [5]: HPAF-II Cancer Cell Toxicity qHTS against the NCATS CANVASS Library (AID 1347346). Further: on the % scale 0 is the no-effect control and ±100 the full control effect; nearly all actives have a fitted effect of over 55% in size. Particulars: HPAF-II viability, CellTiter-Glo ATP luminescence, 72 h; series mostly up to 38.3 µM. The essentials:
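First, HPAF-II cells are plated (1000 cells/well) and held 4 h at 37 degrees C. Next, compounds are pin-transferred as an 11-point series. After 72 h, CellTiter-Glo is added and luminescence measured.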

Test [6] can be described thus: UWB1.289 Cancer Cell Toxicity qHTS against the NCATS CANVASS Library (AID 1347347). Further: on the % scale 0 is the no-effect control and ±100 the full control effect; nearly all actives have a fitted effect of over 60% in size. Particulars: UWB1.289 viability, CellTiter-Glo luminescence, 72 h; series mostly up to 38.3 µM. The essentials: as §2
Test [7] is described as follows: OV-SAHO Cancer Cell Toxicity qHTS against the NCATS CANVASS Library (AID 1347348). Further: on the % scale 0 is the no-effect control and ±100 the full control effect; nearly all actives have a fitted effect of over 55% in size. Particulars: OV-SAHO viability, CellTiter-Glo luminescence, 72 h; series mostly up to 38.3 µM. In a few lines:
as §2

The nature of test [8]: Panc-1005 Cancer Cell Toxicity qHTS against the NCATS CANVASS Library (AID 1347349). Further: on the % scale 0 is the no-effect control and ±100 the full control effect; nearly all actives have a fitted effect of over 60% in size. The note with it: Panc-1005 viability, CellTiter-Glo luminescence, 72 h; series mostly up to 38.3 µM. The essentials: as §2
The nature of test [9]: SW1088 Cancer Cell Toxicity qHTS against the NCATS CANVASS Library (AID 1347350). Further: nearly all actives have a fitted effect of over 75% in size. Particulars: SW1088 viability, CellTiter-Glo luminescence, 72 h; at 38.3 µM (top of the series). In a few lines: as §2
Test [10] is described as follows: U-118MG Cancer Cell Toxicity qHTS against the NCATS CANVASS Library (AID 1347351). Further: on the % scale 0 is the no-effect control and ±100 the full control effect. Particulars: U-118MG viability, CellTiter-Glo luminescence, 72 h; series mostly up to 38.3 µM. The essentials: as §2
Test [11] is described as follows: COV-362 Cancer Cell Toxicity qHTS against the NCATS CANVASS Library (AID 1347352). Further: on the % scale 0 is the no-effect control and ±100 the full control effect. The note with it: COV-362 viability, CellTiter-Glo luminescence, 72 h; series mostly up to 38.3 µM. In a few lines:
(§3)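 First, 1000 cells go into each well and rest for 4 hours. Next, an 11-point dilution range is pinned in. Plates then incubate 72 hours before CellTiter-Glo addition and luminescence reading.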

Test [12] in a line: A2780 Cisplatin Sensitive Ovarian Cancer Cell Toxicity qHTS against the NCATS CANVASS Library (AID 1347353). Further: nearly all actives have a fitted effect of over 60% in size. The note with it: A2780 ovarian cancer viability, ATPLite luminescence, 72 h; at 46.1 µM (top of the series). In a few lines:
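Cells are plated at 750 per well and rest for 4 hours. Compounds are added across eleven concentrations, and incubated 72 hours before ATP is quantified by luminescence.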

Test [13] is described as follows: UWB1.289-WTBRCA1 Cancer Cell Toxicity qHTS against the NCATS CANVASS Library (AID 1347354). Further: on the % scale 0 is the no-effect control and ±100 the full control effect. Particulars: UWB1.289-WTBRCA1 viability, CellTiter-Glo luminescence, 72 h; series mostly up to 38.3 µM. The essentials:
as §3

Test [14] can be described thus: HEK-293 Cancer Cell Toxicity qHTS against the NCATS CANVASS Library (AID 1347355). Further: nearly all actives have a fitted effect of over 65% in size. Particulars: HEK-293 viability, CellTiter-Glo luminescence, 72 h; at 46.1 µM (top of the series). In a few lines: as §3
Test [15] is described as follows: HPAF-II 24hr Apoptosis Induction qHTS against the NCATS CANVASS Library (AID 1347356). Further: 0% is about no effect. Particulars: HPAF-II caspase-3/7 Caspase-Glo luminescence; series mostly up to 46.1 µM. The essentials: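 Cells seeded at 500 per well, then compounds pin-transferred in an 11-point concentration series. After 24 hours at 37 degrees C, Caspase-Glo 3/7 was added and luminescence measured following 15 min at room temperature.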

The nature of test [16]: HEK293 18hr Apoptosis Induction qHTS against the NCATS CANVASS Library (AID 1347357). Further: 0% is about no effect. The note with it: HEK293 caspase-3/7 Caspase-Glo luminescence; series mostly up to 46.1 µM. The essentials:
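Caspase-Glo 3/7 luminescence (15 min, room temperature) measured apoptosis after an 18-hour, 37 degrees C exposure of HEK293 cells (500 cells/well) to compounds in 11 points.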

Test [17] can be described thus: HPAF-II 12hr Apoptosis Induction qHTS against the NCATS CANVASS Library (AID 1347358). Further: 0% is about no effect. The note with it: HPAF-II caspase-3/7 Caspase-Glo luminescence; series mostly up to 46.1 µM. The essentials: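 Cells plated at 500 per well are dosed with compound and incubated 12 hours at 37 degrees C. Caspase-Glo 3/7 reagent is added and, after 15 min at room temperature, luminescence proportional to caspase activity is measured.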

Test [18] is described as follows: HEK293 24hr Apoptosis Induction qHTS against the NCATS CANVASS Library (AID 1347359). Further: 0% is about no effect. The note with it: HEK293 caspase-3/7 activation, Caspase-Glo luminescence; series mostly up to 46.1 µM. In a few lines: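 HEK293 cells, 500 per well, exposed to an 11-point compound series for 24 hours at 37 degrees C. Caspase 3/7 activity read by Caspase-Glo luminescence (DEVD substrate) after 15 min at room temperature.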

The nature of test [19]: HPAF-II 18hr Apoptosis Induction qHTS against the NCATS CANVASS Library (AID 1347360). Further: 0% is about no effect. The note with it: HPAF-II caspase-3/7 luminescence; series mostly up to 46.1 µM. In a few lines: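 Caspase-3/7 activation was measured with luminescent Caspase-Glo 3/7 reagent (15 min, RT) in HPAF-II cancer cells (500 cells/well). Before detection, cells had been treated for 18 h at 37 C with compounds (11 points).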

Test [20] is described as follows: HEK293 12hr Apoptosis Induction qHTS against the NCATS CANVASS Library (AID 1347361). Further: 0% is about no effect. Particulars: HEK293 caspase-3/7 Caspase-Glo luminescence; series mostly up to 46.1 µM. In a few lines:
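HEK293 cells (500/well, DMEM + 10% FBS) were exposed to natural products across an 11-point series for 12 hours at 37 degrees C. Caspase-3/7 activity was then measured with DEVD luciferase luminescence after 15 min at room temperature.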

Several values for one entry are separate records, joined by “and”; a condition that tells them apart may be missing. Equal values may be shown once. Records with an inconclusive call do not appear. Activity calls are given as the source filed them. The call rests on the fitted dose curve; in most records, active means well fitted curve in the direction sought with a large enough effect; inconclusive means small, poorly fitted or top-dose-only effect, or another doubt; inactive means no such curve, though single readings can be large; an effect the other way counts as inactive or inconclusive.

Turning to `CC(=O)N(C)c1cccc(-c2ccnc3c(C(=O)c4cccs4)cnn23)c1`, the Potency entry in test [1] and in test [2] was “inactive” throughout.

With `CN(C)[C@@H]1C(=O)C(C(N)=O)=C(O)[C@@]2(O)C(=O)C3=C(O)c4c(O)cccc4[C@@](C)(O)[C@H]3[C@H](O)[C@@H]12`, the Potency entry in test [1] and in test [2] was “inactive” in each case. Further, the compound was called inactive in [3].

Turning to `O=C(O)c1cc(Oc2ccc(C(F)(F)F)cc2Cl)ccc1[N+](=O)[O-]`, the activity change, negative = inhibition in [3] is 35.5% [at 1.74 µM] (inactive).

As for `NCCc1c[nH]c2ccccc12`, the compound was classed as inactive in test [4], in test [5], in [6], in test [7], in [8] and in test [9]. Besides, the compound was called inactive in test [10], in [11], in [12], in [13], in test [14] and in [15]. For the same compound, the compound was called inactive in test [16], in test [17], in [18], in [19] and in test [20].

Take `C=CCN1CC[C@]23CCCCC2[C@H]1Cc1ccc(O)cc13` (stereo not given in full): the Potency result in [1] and in test [2] was “inactive” in each case. Also, in [3], the outcome was inactive.

On to `O=[N+]([O-])c1c(Cl)c(Cl)cc(Cl)c1Cl`, for which the activity change, negative = inhibition in test [3] is 77.7% [at 3.57 µM] (inactive).

Take `O=C1C(I)=CC(=C(c2cc(I)c(O)c(I)c2)c2ccccc2C(=O)O)C=C1I`: the activity change, negative = inhibition in test [3] is 34.1% [at 1.74 µM] (inactive).

`NCCc1c[nH]c2ccc(O)cc12`: the outcome in test [4], in [5], in [6], in test [7], in [8] and in test [9] was inactive. Also, the compound was classed as inactive in test [10], in test [11], in test [12], in [13], in test [14] and in test [15]. The compound was called inactive in test [16], in [17], in [18], in [19] and in test [20].

In the case of `Nc1c(Cl)c(Cl)c(Cl)c(Cl)c1Cl`, the compound was classed as inactive in test [3].

With `CC(C)Oc1cccnc1N(C)C1CCN(Cc2ccccc2)CC1`, the Potency result in test [1] and in [2] was “inactive” each time. Further, in [3], the compound was called inactive.

As to `CC1=C(O)C(=O)C=C2C1=CC=C1[C@@]2(C)CC[C@@]2(C)[C@@H]3C[C@](C)(C(=O)O)CC[C@]3(C)CC[C@]12C`, in test [2], the Potency was 18.5 µM (active) and 7.37 µM (active).
